Assay outcomes: PubChem, National Center for Advancing Translational Sciences (NCATS)
Epigenetic reg: regulators of epigenetic silencing causing reporter derepression in mouse cells; 0.2% of 280,000 active; Potency, µM (series often up to 53.9 µM), inactives show at the highest dose GFP activation, hits mostly activators; AID 1865; murine LDR cells, GFP reporter derepression, 30 h; active = well fitted activation curve with a large enough effect; inconclusive = small, poorly fitted or top-dose-only effect; also: potency is read from the fitted curve at half-maximal effect; % of control where 0% means no effect; nearly all actives have a fitted effect of over 60% in size
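Murine LDR cells bearing a silenced CMV-driven GFP reporter were exposed to compound for 30 h at 37 C. After PBS washes, GFP-positive cells (20-120 um objects) counted by laser-scanning microplate cytometry.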
TRHR agonist: agonists of human TRH receptor; activation, % at 2 µM; TRHR cells, calcium flux fluo-8, FDSS agonist mode; 0.18% of 360,000 active; also: 0% is about no effect
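Read-out: compound-evoked intracellular calcium rise in TRHR cells, fluo-8 dye, kinetic FDSS fluorescence at 1 s/cycle following a 10-cycle baseline. Cells cultured overnight before dye loading (30 min–1.5 h, RT).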
TRHR enhancer: allosterically enhances the human TRH receptor; 0.66% of 360,000 active; P34981; TRHR cells, fluo-8 calcium fluorescence, EC20 TRH enhancement; enhancement, % at 2 µM; AID 493056; in the data active = enhancement above about 30%; also: 0% is about no effect
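TRHR-expressing cells loaded with fluo-8 calcium dye were read kinetically (ex 480/em 530) during compound addition, then stimulated with an EC20 of TRH (10 nM final). Enhancement of the Gq-mediated intracellular calcium response was scored.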
D1 agonist: agonists of human D1 dopamine receptor | P21728 | activation, % at 2 µM | 1% of 360,000 active | HEK293 T-REx D1 cells, calcium flux, agonist mode; also: 0% is about no effect
Target sequence (P21728 whole entry, looked up): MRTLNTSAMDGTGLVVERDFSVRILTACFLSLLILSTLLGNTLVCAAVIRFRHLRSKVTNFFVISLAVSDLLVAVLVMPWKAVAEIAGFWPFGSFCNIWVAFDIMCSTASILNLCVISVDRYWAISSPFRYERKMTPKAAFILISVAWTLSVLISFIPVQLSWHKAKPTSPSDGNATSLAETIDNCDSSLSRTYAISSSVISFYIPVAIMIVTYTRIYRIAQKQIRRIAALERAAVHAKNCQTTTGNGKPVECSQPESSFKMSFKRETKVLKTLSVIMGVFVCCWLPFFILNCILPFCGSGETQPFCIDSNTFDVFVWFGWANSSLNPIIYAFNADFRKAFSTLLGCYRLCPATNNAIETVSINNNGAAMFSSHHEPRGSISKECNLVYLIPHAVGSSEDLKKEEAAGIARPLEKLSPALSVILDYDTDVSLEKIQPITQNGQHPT
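Inducible HEK293 T-REx D1 cells, force-coupled to calcium signalling, were plated at 4000 cells/well with tetracycline and held overnight at 30 C. After no-wash calcium dye loading, compound-evoked calcium rise over 180 s flagged agonists.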
D1 antagonist: human D1 dopamine receptor antagonism. P21728. HEK293 TREx D1 cells, calcium flux, dopamine EC80; active compounds read low. activity change, negative = inhibition, % at 10 µM. 3.2% of 360,000 active. AID 504652; in the data active = activity change below about -30%; also: % is scaled to controls: 0 for no effect and ±100 for the full control effect
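Antagonism measured as reduced calcium response to an EC80 dopamine addition following 180 s compound pre-read; cells were inducible HEK293 Trex D1 plated overnight at 30 C, read kinetically at 1 cycle/sec.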
D1 PAM: human D1 dopamine receptor positive modulation. HEK293 TREx D1 cells, calcium flux, dopamine EC20 potentiation. potentiation, % at 10 µM. 0.036% of 360,000 active. P21728. AID 504651; in the data active = potentiation above about 30%; also: 0% is about no effect
* = called active by the depositor; ? = inconclusive; . = not tested or not shown. Most compounds without a hit are left out; they make up all but 4.6% or so of the library. Rule as the data show it, unless noted: active = activation above about 30%; inactive = the rest.

SMILES	Epigenetic reg	TRHR agonist	TRHR enhancer	D1 agonist	D1 antagonist	D1 PAM
COc1ccccc1N1CCN(Cc2ccco2)CC1	-0.9%	0.0	0.1	3.0	4.1	-1.6
CN1CCN(C(=O)c2cc(Cl)ccc2NC(=O)c2ccc(Cl)cc2Cl)CC1	.	0.1	2.8	-0.5	-30.5*	-6.2
O=CN1CCN(C(=S)NC(=O)c2ccc(Cl)cc2)CC1	.	-0.1	38.5*	-0.1	1.4	1.6
CCc1ccc(C(=O)N2CCCN(C)CC2)s1	.	0.0	4.4	0.9	-16.2	-2.2
Cc1cccc(OCC(=O)NCCc2nc3ccccc3[nH]2)c1C	-0.7%	0.1	3.0	1.5	-4.8	-2.0
CCOC(=O)CSC1=C(C#N)C(c2ccccc2)C(C(C)=O)=C(C)N1 (centres undefined)	-0.9%	0.0	-4.5	0.5	-30.5*	0.8
N#CC1=C(N)Oc2n[nH]c(-c3ccccn3)c2C1c1c(F)cccc1Cl (centres undefined)	1.0%	-1.0	-8.9	1.8	-31.2*	-6.6
CCc1ccc(S(=O)(=O)Nc2ccc(O)c3c(=O)cc(-c4ccccc4Cl)oc23)cc1	1.1%	-0.1	-7.3	1.4	1.6	-1.1
Cn1ccc(C(=O)Oc2ccc(C(=O)Nc3ccc(F)cc3F)cc2)n1	-3.2%	0.5	-4.2	12.3	-43.8*	-2.6
COc1cc(CNC(C)(C)CO)ccc1OCC(=O)NC(C)(C)C	-0.9%	0.2	-0.1	0.5	15.5	-4.6
COc1ccc(Nc2cc(C(=O)NCCCN(C)Cc3ccccc3)c3ccccc3n2)c(OC)c1	0.8%	1.4	0.5	18.7	-26.7	-6.3
CC1=NN(c2ccc(Cl)cc2)C(=O)C1	-4.5%	0.8	-2.0	5.9	17.6	2.7
COc1ccc(OC)c(NC(=O)Cc2c(C(=O)O)n(C)c3ccc(C)cc23)c1	1.0%	-0.8	2.4	2.5	3.1	3.6
CCOc1ccccc1OCC(=O)OCC(=O)NNC(=O)c1ccc([N+](=O)[O-])cc1	.	-0.1	30.1*	6.4	-15.5	-3.4
C#CCOCCOCCOCCNc1nc(N2CCN(C(=O)CCCCCCCCCCNC(=O)Cn3cc(CCCCCN)nn3)CC2)nc(N2CCN(C(=O)CCCCCCCCCCNC(=O)[C@H]([C@@H](C)CC)n3cc(CCCCCN)nn3)CC2)n1	.	9.4	4.5	43.2*	109.9	20.3
O=[N+]([O-])/C(=C\Nc1ccccc1Cl)S(=O)(=O)c1ccccc1	1.8%	-0.1	5.3	4.7	-4.6	1.5
Nc1c(C(=O)Nc2nc3ccccc3s2)sc2nc(-c3cccs3)ccc12	?	-1.5	2.2	112.1*	3.2	-3.4
CC(C)CCNC(=O)c1ccccc1SCC(=O)NC1CCCCCCC1	.	-2.0	-9.6	-0.2	-21.7	-3.9
O=C(CN1C(=O)CCSc2ccc(S(=O)(=O)N3CCCC3)cc21)Nc1cccc(F)c1	2.8%	-0.1	-2.8	-0.7	17.2	0.8
O=C(Nc1ccc(Cc2ccncc2)cc1)c1ccc(Cl)c([N+](=O)[O-])c1	-0.9%	-0.1	1.3	8.1	-33.7*	-6.4
CC(C)(C)OC(=O)N1CCC(c2c(C(=O)N3CCN(c4ccccn4)CC3)cnn2-c2cccc(F)c2)CC1	0.0%	-0.8	-10.5	-0.3	1.3	-1.2
CC(C)Oc1ccc(C(=O)NCC(c2ccc(N(C)C)cc2)N2CCCC2)cc1 (centres undefined)	3.1%	-0.3	1.3	1.2	4.5	0.6
CC1CCC(NC(=O)CN(C)S(=O)(=O)c2ccc3c(c2)CCC(=O)N3)CC1 (centres undefined)	.	0.1	1.5	3.3	-30.5*	-2.4
Cc1ccc(-c2nc3cc(Cl)ccc3o2)cc1NC(=O)COc1ccc(F)cc1	0.8%	0.1	-2.9	-1.0	-6.0	0.2
C=CCOC(=O)/C(=C\c1ccccc1)NC(=O)c1ccco1	-0.9%	0.1	7.0	3.4	-43.1*	-4.0
SMILES	Epigenetic reg	TRHR agonist	TRHR enhancer	D1 agonist	D1 antagonist	D1 PAM
CCOC(=O)C(Cc1cc(C(C)=O)ccc1OCC)C(=O)OCC	-2.1%	-0.4	-3.8	0.0	3.3	-6.7
CC(C)C[C@H](N)c1nnc(S(=O)(=O)Cc2ccc(F)cc2)o1	0.2%	-0.4	-3.5	9.7	-70.3*	-16.1
Cc1ccc(-n2nc3c(=O)n(CC(=O)NC(C)C)nc(C)c3c2C)cc1	-2.6%	-0.7	5.6	0.7	-34.7*	-1.8
Cc1ccc(S(=O)(=O)c2nnn3c2nc(N2CCC(C(N)=O)CC2)c2cc(Cl)ccc23)cc1C	0.8%	0.1	-4.2	2.5	-33.2*	-5.8
CCOC(=O)N1CCN(C(=O)CSc2nc3c([nH]c4ccccc43)c(=O)n2CC)CC1	.	-0.5	0.0	0.4	-35.9*	4.3
O=C(O)Cc1sc(N/N=C\c2ccncc2)nc1-c1ccccc1	2.1%	23.3	1.3	31.2*	-4.3	-7.0
COCCNc1ncnc2c1[nH]c1ccccc12	1.6%	0.2	-4.3	9.5	-37.1*	-15.2
CCC/C=C(\CCC)C(NP(=O)(c1ccccc1)c1ccccc1)c1ccc(C(F)(F)F)cc1 (centres undefined)	4.0%	.	.	.	.	.
O=C(Nc1ccccc1)/C(=C\c1ccc2c(c1)OCO2)NC(=O)c1ccco1	1.9%	-0.4	8.1	-1.2	-12.9	-2.0
CCN(CC(=O)Nc1sc2c(c1C#N)CCC(C)C2)Cc1nc2ccccc2c(=O)[nH]1 (centres undefined)	-0.5%	0.4	7.5	3.1	-60.9*	-13.2
COc1ccc([N+](=O)[O-])cc1NC(=O)Nc1cccc(Cl)c1	7.4%	0.0	-1.9	5.5	-40.6*	-3.2
Cn1cc(C(=O)NCc2ccc(Cl)cc2)c(=O)c2cc(S(=O)(=O)N3CCCCCC3)ccc21	-0.1%	0.2	-4.1	9.3	4.1	0.9
Cc1ccc2c(nc3s/c(=C\c4ccc(-c5ccccc5C(=O)O)o4)c(=O)n32)c1C	.	53.9*	8.5	191.4*	-5.1	-3.0
COc1ccc(-c2nc(CSCC(=O)N3CCN(c4ccc(OC)cc4)CC3)c(C)o2)cc1	-1.1%	-0.3	5.6	4.0	-36.5*	-4.8
CCc1ccc(-n2nc(CO)c(C(=O)NCCc3ccccc3)n2)cc1	-3.9%	-0.5	0.0	4.0	11.7	-1.8
O=C(/C=C/c1cn(CC(O)CN2CCCCCC2)c2ccccc12)c1ccccc1 (centres undefined)	9.3%	5.3	-2.1	54.4*	-4.5	-4.8
O=C(Nc1ccc([N+](=O)[O-])cc1)c1ccc(S(=O)(=O)N2CCCC2)cc1	.	1.7	-11.7	11.1	-10.6	-3.5
COc1ccc(CCCc2nnc(SCC(=O)Nc3ccc(F)cc3)o2)cc1C	0.3%	-0.7	3.1	1.4	-50.0*	-5.2
COC(=O)c1ccc(-n2nnc(-c3nsc(NC(=O)c4ccc(Cl)cc4)n3)c2C)cc1	1.1%	1.5	2.9	2.6	-55.4*	1.1
CCc1cc2c(SCc3ccc(C(=O)OC)o3)ncnc2s1	.	0.0	-2.3	1.9	-31.5*	-1.8
